Measured values: PubChem BioAssay (EPA / NIEHS)
Values joined by “and” are separate entries in the source; they are usually repeats but may differ in a detail not shown here. Equal values may be shown once. Active and inactive are the calls of the source. Rule for the calls, unless noted: active = hit-call score of the fitted dose curve at least 0.9, where 1 is the maximum; inactive = score below 0.9.

Legend:
[1] = read-out: Interleukin-1 alpha (IL1a), IL1A (gene 3552); assay: BSK_LPS_IL1a: BioMAP Diversity Plus: LPS Assay for Interleukin-1 alpha (IL1a) Biomarker Activity (AID 2283080); conditions: primary human HUVEC with PBMC; actives raise or lower the signal
In short: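 ELISA read-out of IL-1 alpha from a human primary vascular co-culture (endothelium plus PBMC) under LPS, sampled 24 hours post-dosing. Activity was fitted in both directions relative to DMSO controls.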

[2] = read-out: Monocyte Chemoattractant Protein-1 (MCP1), CCL2 (gene 6347); assay: BSK_LPS_MCP1: BioMAP Diversity Plus: LPS Assay for Monocyte Chemoattractant Protein-1 (MCP1) Biomarker Activity (AID 2283081); conditions: primary human HUVEC with PBMC; actives raise or lower the signal;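 for AC50: secreted MCP-1 protein quantified by ELISA in culture supernatant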
In short: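 Human endothelial–PBMC co-cultures were dosed with chemical, then LPS-driven MCP-1 levels were quantified by ELISA at 24 h. Activity in either direction was fitted versus DMSO negative control.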

[3] = BSK_LPS_PGE2: BioMAP Diversity Plus: LPS Assay for Prostaglandin E2 (PGE2) Biomarker Activity (AID 2283082); conditions: primary human HUVEC with PBMC; actives raise or lower the signal;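 for AC50: secreted prostaglandin E2 measured by ELISA in LPS-stimulated co-culture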
In short: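 PGE2 release measured by ELISA in an LPS-activated co-culture of human umbilical vein endothelial cells and peripheral blood mononuclear cells, read at 24 h post-dosing. DMSO served as baseline for bidirectional curve fitting.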

[4] = read-out: Macrophage colony-stimulating factor (MCSF), CSF1 (gene 1435); assay: BSK_LPS_MCSF: BioMAP Diversity Plus: LPS Assay for Macrophage colony-stimulating factor (MCSF) Biomarker Activity (AID 2283083); conditions: primary human HUVEC with PBMC; actives raise or lower the signal
In short: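 ELISA readout of M-CSF after 24 h compound exposure in a human endothelial/PBMC co-culture. Activity, in either direction, is fitted relative to DMSO vehicle.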

[5] = read-out: Tissue Factor, F3 (gene 2152); assay: BSK_LPS_TissueFactor: BioMAP Diversity Plus: LPS Assay for Tissue Factor Biomarker Activity (AID 2283084); conditions: primary human HUVEC with PBMC; actives raise or lower the signal
In short: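 ELISA signal for cell-surface Tissue Factor (CD142) was read 24 h after compound dosing of an LPS-stimulated human endothelial–PBMC primary co-culture. Gain or loss of signal was scored relative to DMSO.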

[6] = read-out: Tumor necrosis factor (Homo sapiens) (UniProt P01375); assay: BSK_LPS_TNFa: BioMAP Diversity Plus: LPS Assay for Tumour Necrosis Factor alpha (TNFa) Biomarker Activity (AID 2283085); conditions: primary human HUVEC with PBMC; actives raise or lower the signal;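 for AC50: TNFa protein level quantified by ELISA in the co-culture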
In short: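 TNFa was quantified by ELISA in LPS-activated co-cultures of human endothelial cells and PBMC, 24 h post-dosing. Both increases and decreases versus DMSO were fitted.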

[7] = read-out: Vascular cell adhesion molecule 1 (VCAM1), VCAM1 (gene 7412); assay: BSK_LPS_VCAM1: BioMAP Diversity Plus: LPS Assay for Vascular cell adhesion molecule 1 (VCAM1) Biomarker Activity (AID 2283086); conditions: primary human HUVEC with PBMC; actives raise or lower the signal
In short: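 VCAM-1 quantified by ELISA in an LPS-activated co-culture of human endothelial cells and peripheral blood mononuclear cells, read 24 h post-treatment. Fitted in both directions versus DMSO; parallel SRB staining flags overt cytotoxicity.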

CD38, CD38 (gene 952) = assay: BSK_SAg_CD38: BioMAP Diversity Plus: SAg Assay for CD38 Biomarker Activity (AID 2283087); conditions: primary human HUVEC with PBMC; actives raise or lower the signal
In short: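 CD38 quantified by ELISA (fluorescence) in a superantigen-activated endothelial cell–PBMC co-culture at 24 h post-dose. Activity fitted in both directions relative to DMSO; parallel SRB and Alamar Blue cytotoxicity read-outs.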

CD40, CD40 (gene 958) = assay: BSK_SAg_CD40: BioMAP Diversity Plus: SAg Assay for CD40 Biomarker Activity (AID 2283088); conditions: primary human HUVEC with PBMC; actives raise or lower the signal
In short: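 Compounds were dosed onto a human primary endothelial–PBMC co-culture, and after 24 h CD40 was quantified by ELISA using a fluorescence signal. Activity in either direction was fitted relative to DMSO.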

[8] = read-out: Monocyte Chemoattractant Protein-1 (MCP1), CCL2 (gene 6347); assay: BSK_SAg_MCP1: BioMAP Diversity Plus: SAg Assay for Monocyte Chemoattractant Protein-1 (MCP1) Biomarker Activity (AID 2283090); conditions: primary human HUVEC with PBMC; actives raise or lower the signal
In short: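 Values derive from bidirectional fitting of ELISA-measured MCP1 against DMSO controls. Readings were taken 24 h after dosing human vascular endothelial cells co-cultured with peripheral blood mononuclear cells under superantigen stimulation.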

[9] = read-out: E-selectin (Homo sapiens) (UniProt P16581); assay: BSK_SAg_Eselectin: BioMAP Diversity Plus: SAg Assay for Eselectin Biomarker Activity (AID 2283091); conditions: primary human HUVEC with PBMC; actives raise or lower the signal
In short: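 Co-culture: HUVEC + PBMC. Dose compound; 24 h. ELISA for E-selectin. Bidirectional fit vs DMSO.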

[10] = read-out: Monokine induced gamma interferon (MIG), CXCL9 (gene 4283); assay: BSK_SAg_MIG: BioMAP Diversity Plus: SAg Assay for Monokine induced gamma interferon (MIG) Biomarker Activity (AID 2283092); conditions: primary human HUVEC with PBMC; actives raise or lower the signal
In short: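 ELISA readout of MIG/CXCL9; primary human umbilical vein endothelial cells co-cultured with peripheral blood mononuclear cells; 24 h post-dose; gain/loss fit vs DMSO baseline.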

[11] = BSK_SAg_PBMCCytotoxicity: PBMC Cytotoxicity Assessment in the BioMAP Diversity Plus: SAg Assay (AID 2283093); conditions: primary human HUVEC with PBMC;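 note: PBMC viability measured as Alamar Blue reduction fluorescence at 546/580 nm; fitted both ways against DMSO so a hit may be loss or gain of signal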;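 for AC50: PBMC superantigen activated with SEB plus TSST-1 one hour after compound addition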
In short: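 Alamar Blue reduction (6 h, 546/580 nm) reports PBMC cytotoxicity after 90 h superantigen activation (SEB, TSST-1; 20 ng/mL final each) with 1 h compound pre-treatment. Gain or loss of signal fitted versus DMSO.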

[12] = read-out: Interleukin-8 (IL8), CXCL8 (gene 3576); assay: BSK_SAg_IL8: BioMAP Diversity Plus: SAg Assay for Interleukin-8 (IL8) Biomarker Activity (AID 2283094); conditions: primary human HUVEC with PBMC; actives raise or lower the signal
In short: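 ELISA readout of IL-8 from a superantigen-activated endothelial/PBMC primary human co-culture, taken 24 h post-dosing and fitted in both directions against DMSO; parallel SRB total-protein staining flags overt cytotoxicity.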

[13] = BSK_SAg_Proliferation: Cell Proliferation Assessment in the BioMAP Diversity Plus: SAg Assay (AID 2283095); conditions: primary human HUVEC with PBMC;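 note: relative cell number as total protein by SRB absorbance in sub-confluent culture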
In short: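 Relative cell number in the endothelial cell/PBMC co-culture was quantified at 96 h by SRB staining (0.1% SRB, 10% TCA fixation, read at 560 nm). Curves were fitted in both directions relative to DMSO baseline.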

[14] = BSK_SAg_SRB: Viability Assessment in the BioMAP Diversity Plus: SAg Assay (AID 2283096); conditions: primary human HUVEC with PBMC;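 note: cells read one day after compound addition; hits may be either gain or loss of signal compared with DMSO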
In short: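 This overt-cytotoxicity endpoint quantifies protein in human endothelial/PBMC co-cultures at 24 h using SRB absorbance (560 nm) after trichloroacetic acid fixation. Values reflect signal change from the DMSO negative control, fitted bidirectionally.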

CD69, CD69 (gene 969) = assay: BSK_SAg_CD69: BioMAP Diversity Plus: SAg Assay for CD69 Biomarker Activity (AID 2283089); conditions: primary human HUVEC with PBMC; actives raise or lower the signal;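 for AC50: cell surface CD69 protein quantified by ELISA with fluorescence detection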
In short: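 ELISA, fluorescence read-out: CD69 on human umbilical vein endothelial cell + PBMC co-culture, 24 h post-dosing. Gain or loss of signal fitted bidirectionally against DMSO baseline.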

[15] = target: human CYP2D6, CYP2D6 (gene 1565) (UniProt P10635); assay: NVS_ADME_hCYP2D6: NovaScreen (NVS) CYP450-related Enzyme Activity (ADME) Assay for human CYP2D6 (AID 2283107; active = hit-call score of the fitted dose curve at least 0.9, where 1 is the maximum)
human CYP2D6, CYP2D6 (gene 1565), sequence (P10635 whole entry, looked up): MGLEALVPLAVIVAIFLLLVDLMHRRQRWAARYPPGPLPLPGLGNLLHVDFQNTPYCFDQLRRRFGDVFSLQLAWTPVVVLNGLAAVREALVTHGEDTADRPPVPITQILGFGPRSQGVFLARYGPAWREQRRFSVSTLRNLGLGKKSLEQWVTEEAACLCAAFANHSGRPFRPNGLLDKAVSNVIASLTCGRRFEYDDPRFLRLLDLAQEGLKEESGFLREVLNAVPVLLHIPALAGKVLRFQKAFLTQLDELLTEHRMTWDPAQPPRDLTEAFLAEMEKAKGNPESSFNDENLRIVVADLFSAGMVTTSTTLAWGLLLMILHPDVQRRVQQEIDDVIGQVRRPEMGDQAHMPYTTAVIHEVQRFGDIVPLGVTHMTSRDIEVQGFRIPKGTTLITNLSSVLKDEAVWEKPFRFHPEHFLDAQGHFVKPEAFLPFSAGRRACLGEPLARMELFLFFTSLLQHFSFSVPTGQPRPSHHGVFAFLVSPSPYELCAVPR
In short: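 Insect-cell recombinant enzyme + fluorogenic substrate, cell-free; 1 h incubation; fluorescence intensity readout. Acetonitrile = neg. ctrl/baseline. Single-point 10 uM, duplicate; follow-up concentration series.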

Measured: AC50

E-selectin (Homo sapiens), sequence (P16581 whole entry, looked up): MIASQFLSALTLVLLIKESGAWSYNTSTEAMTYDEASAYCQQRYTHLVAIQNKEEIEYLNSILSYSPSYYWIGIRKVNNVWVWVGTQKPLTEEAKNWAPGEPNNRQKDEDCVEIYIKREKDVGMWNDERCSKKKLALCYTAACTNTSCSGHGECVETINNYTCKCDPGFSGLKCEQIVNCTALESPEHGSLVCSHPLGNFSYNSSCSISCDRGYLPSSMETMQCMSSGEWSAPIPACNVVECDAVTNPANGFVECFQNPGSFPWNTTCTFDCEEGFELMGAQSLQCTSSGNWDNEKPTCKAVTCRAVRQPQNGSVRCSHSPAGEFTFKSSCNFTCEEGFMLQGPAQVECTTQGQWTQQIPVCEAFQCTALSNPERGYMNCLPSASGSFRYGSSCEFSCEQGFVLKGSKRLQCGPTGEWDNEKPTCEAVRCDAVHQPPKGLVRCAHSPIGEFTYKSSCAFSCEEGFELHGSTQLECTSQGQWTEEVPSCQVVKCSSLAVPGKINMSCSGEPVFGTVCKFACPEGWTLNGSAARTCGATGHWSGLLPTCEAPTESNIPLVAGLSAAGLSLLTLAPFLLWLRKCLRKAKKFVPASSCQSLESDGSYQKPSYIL
Tumor necrosis factor (Homo sapiens), sequence (P01375 whole entry, looked up): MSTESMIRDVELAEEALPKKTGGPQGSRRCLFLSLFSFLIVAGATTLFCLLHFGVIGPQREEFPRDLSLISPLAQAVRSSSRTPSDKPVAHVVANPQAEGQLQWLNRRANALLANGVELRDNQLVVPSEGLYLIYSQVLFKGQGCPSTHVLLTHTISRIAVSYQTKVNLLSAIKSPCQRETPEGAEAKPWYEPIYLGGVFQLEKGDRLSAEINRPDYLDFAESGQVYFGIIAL

OCCCC(F)(F)C(F)(F)C(F)(F)C(F)(F)C(F)(F)C(F)(F)C(F)(F)C(F)(F)F
inactive: [3]
active: [1] 30 µM and 6.25 µM | [2] 29.9 µM and 44.8 µM | [4] 44.2 µM and 22.5 µM | [5] 39.3 µM and 23.2 µM | [6] 29.7 µM and 19.9 µM | [7] 41.4 µM and 23.6 µM | CD38, CD38 (gene 952) 44.8 µM and 26 µM | CD40, CD40 (gene 958) 43.8 µM and 45.5 µM | [8] 23.2 µM and 51.9 µM | [9] 52 µM and 54 µM | [10] 53.4 µM and 53.2 µM | [11] 17.3 µM and 14.4 µM | [12] 43.2 µM and 37 µM | [13] 10.2 µM and 14.6 µM | [14] 27 µM and 47.8 µM

O=C=NCc1cccc(CN=C=O)c1
inactive: [1] | [2] | [3] | [4] | [5] | [6] | [7] | CD38, CD38 (gene 952) | CD40, CD40 (gene 958) | [8] | [9] | [10] | [11] | [12] | [13] | [14]

C[Si](Cl)(Cl)CCC(F)(F)C(F)(F)C(F)(F)C(F)(F)C(F)(F)C(F)(F)F
inactive: [1] | [2] | [3] | [4] | [5] | [6] | [7] | CD38, CD38 (gene 952) | CD40, CD40 (gene 958) | CD69, CD69 (gene 969) | [8] | [9] | [10] | [11] | [12] | [13] | [14]

O=C(O)CCC(F)(F)C(F)(F)C(F)(F)C(F)(F)C(F)(F)C(F)(F)C(F)(F)F
inactive: [1] | [2] | [3] | [4] | [5] | [6] | [7] | CD38, CD38 (gene 952) | CD40, CD40 (gene 958) | [8] | [9] | [10] | [11] | [12] | [13] | [14]

CCOC(C=C(C)CCC=C(C)C)OCC
active: [1] 32.9 µM | [2] 20 µM | [4] 33.1 µM | [5] 30.5 µM | [7] 31.7 µM | CD40, CD40 (gene 958) 3.97 µM | [13] 34.4 µM
inactive: [3] | [6] | CD38, CD38 (gene 952) | [8] | [9] | [10] | [11] | [12] | [14]

Cc1cc(C)c(O)c(C(C)(C)C)c1
active: [1] 32.7 µM | [2] 36.7 µM | [4] 34.4 µM | [5] 30.8 µM | [7] 31.3 µM | CD38, CD38 (gene 952) 32.5 µM | CD40, CD40 (gene 958) 30.5 µM | [8] 30.8 µM | [9] 28.8 µM | [11] 31.7 µM | [13] 31.2 µM | [14] 35.1 µM
inactive: [3] | [6] | [10] | [12]

C[C@]12CC[C@H]3C(=CCc4cc(O)ccc43)[C@@H]1CCC2=O
inactive: [1] | [2] | [3] | [4] | [5] | [6] | [7] | CD38, CD38 (gene 952) | CD40, CD40 (gene 958) | CD69, CD69 (gene 969) | [8] | [9] | [10] | [11] | [12] | [13] | [14] | [15]

CC(C)CCCC(C)CCO (stereo unspecified)
active: [9] 20 µM | [11] 30.6 µM | [13] 20 µM
inactive: [1] | [2] | [3] | [4] | [5] | [6] | [7] | CD38, CD38 (gene 952) | CD40, CD40 (gene 958) | [8] | [10] | [12] | [14]

O=C(O)C(F)(F)OC(F)(F)C(F)(F)OC(F)(F)C(F)(F)OC(F)(F)F
inactive: [1] | [2] | [3] | [4] | [5] | [6] | [7] | CD38, CD38 (gene 952) | CD40, CD40 (gene 958) | CD69, CD69 (gene 969) | [8] | [9] | [10] | [11] | [12] | [13] | [14]

NC(=O)C(F)(F)C(F)(F)C(F)(F)F
inactive: [1] | [2] | [3] | [4] | [5] | [6] | [7] | CD38, CD38 (gene 952) | CD40, CD40 (gene 958) | [8] | [9] | [10] | [11] | [12] | [13] | [14]

O=C1C=CC(=O)N1c1ccc(Cc2ccc(N3C(=O)C=CC3=O)cc2)cc1
active: [1] 8.38 µM | [2] 14.9 µM | [3] 5.34 µM | [4] 10 µM | [5] 5.57 µM | [6] 8.82 µM | [7] 11.1 µM | CD38, CD38 (gene 952) 5.71 µM | CD40, CD40 (gene 958) 12.1 µM | CD69, CD69 (gene 969) 6.1 µM | [8] 6.98 µM | [9] 6.88 µM | [10] 13 µM | [11] 7.25 µM | [12] 4.35 µM | [13] 3.92 µM | [14] 20 µM

NC(=O)C(F)(F)C(F)(F)C(F)(F)C(F)(F)C(F)(F)C(F)(F)C(F)(F)F
inactive: [1] | [3] | [4] | [5] | [6] | [7] | CD38, CD38 (gene 952) | CD40, CD40 (gene 958) | [8] | [9] | [10] | [11] | [12] | [13] | [14]
